High-throughput results as filed in PubChem.
A selection: hits, their analogues and other compounds. The true share with any hit is near 4%.
Arbovirus anti: antivirals against arbovirus infection; 200,000 tested, 0.37% active; inhibition, % at 10 µM; arbovirus infection cell-based antiviral screen; AID 1251; in the data active = inhibition above about 30%
KCC2 mod: modulates chloride dependent transport by human KCC2. AID 1456. B-score of Tl+ flux slope (higher = more flux/activation; lower = inhibition) at 10 µM. KCC2 cells, thallium flux FluoZin-2 fluorescence. 190,000 tested, 2.2% active. Q9H2X9;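 active = thallium flux slope and its plate-corrected score both differing from the plate sample mean at a set confidence after two filtering rounds, in either direction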;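 note: slope of fluorescence scaled to starting intensity during 10 to 20 s after thallium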
Measles CPE: protection of cells from measles virus; Measles virus-infected cells, CPE protection, absorbance; protection (pct of control), % at 4 µM; 140,000 tested, 1.5% active; in the data active = protection mostly above about 24%, no sharp cut-off; inactive = mostly below about 26%
ROMK mod: modulates human ROMK potassium channel activity. Tet-inducible ROMK, thallium flux fluorescence; actives lie on both sides. B-score at 10 µM. 130,000 tested, 2% active;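 active = signal ratio slope over the read window, or its plate-corrected B-score, at least 3 SD from the plate mean, either direction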;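 note: B-score of the F/F0 ratio slope over 7 to 12 s after thallium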
Target sequence (P48048 whole entry, looked up): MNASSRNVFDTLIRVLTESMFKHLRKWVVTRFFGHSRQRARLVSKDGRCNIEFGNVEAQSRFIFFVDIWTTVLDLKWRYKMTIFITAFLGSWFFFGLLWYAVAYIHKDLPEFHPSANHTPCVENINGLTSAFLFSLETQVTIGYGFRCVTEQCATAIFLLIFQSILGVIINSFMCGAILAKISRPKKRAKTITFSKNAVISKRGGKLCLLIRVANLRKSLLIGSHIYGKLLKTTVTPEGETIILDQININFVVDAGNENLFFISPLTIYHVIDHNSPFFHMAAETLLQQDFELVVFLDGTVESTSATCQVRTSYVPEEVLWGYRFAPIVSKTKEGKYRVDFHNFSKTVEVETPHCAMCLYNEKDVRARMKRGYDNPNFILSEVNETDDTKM
HSV replic up: increases HSV replication in cells; HSV replication augmentation in cells, fold increase; maximum fold increase; 220,000 tested, 0.005% active; in the data active = maximum fold increase above about 1.5; inconclusive = no clear call, values can overlap the other calls; tested in PC3 cells
ROMK hit retest: retested hit modulating human ROMK potassium channel; AID 1917; 3,000 tested, 54% active; normalized thallium flux (F/F0 slope) at 10 µM; shares compounds with ROMK mod; ROMK thallium flux, fluorescence ratio; hits give low values;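 active = Flux at 10 µM at least 3 SD below or above vehicle control mean in one or both replicates; inconclusive = no clear call, values can overlap the other calls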
Large screens that a line does not name were inactive (follow-up assays come after a bar, where shown).

COc1ccc(N2C(=O)C(CC(=O)Nc3ccccc3)N(Cc3ccccn3)C2=S)cc1 (stereo unspecified)	none (no result: Measles CPE)
CCOC(=O)CCCOC(=O)c1ccc(S(=O)(=O)N(C)C)cc1	none (no result: ROMK mod) | ROMK hit retest inactive
O=C1C=C(c2cc3ccccc3s2)CCC1	none (no result: Arbovirus anti, KCC2 mod, Measles CPE, ROMK mod)
COCCN1C(=O)c2oc3ccccc3c(=O)c2C1c1ccc(C(=O)OC)cc1 (stereo unspecified)	none (no result: ROMK mod)
COc1cc(CNCCN2CCOCC2)ccc1OCc1ccc(Cl)cc1Cl	none (no result: ROMK mod) | ROMK hit retest 0.055
COc1cccc(C(=O)C2CCCN(C(=O)c3cccc(C#CC(C)(C)O)c3)C2)c1 (stereo unspecified)	ROMK mod 1.7 (no result: Measles CPE) | ROMK hit retest inactive
Cc1cc(N=Cc2cc(Br)ccc2O)no1	none (no result: ROMK mod) | ROMK hit retest inconclusive
O=C1CN(C(=O)Cn2ncc(Cl)c(Cl)c2=O)c2ccccc2N1	none (no result: Measles CPE)
CC(c1ccon1)N(C)C(=O)CCc1nnc(C2(c3ccc(Cl)cc3)CCC2)o1 (stereo unspecified)	none (no result: Measles CPE)
Clc1ccc(-c2c[n+](Cc3ccc(Cl)cc3Cl)c3n2CCCCC3)cc1	none (no result: Arbovirus anti, KCC2 mod, Measles CPE, ROMK mod) | ROMK hit retest 0.0552
O=C(O)/C=C/C(=O)NC1CC1	none (no result: Measles CPE, ROMK mod)
CCn1c(CCCOc2ccc(Cl)cc2Cl)n[nH]c1=S	none (no result: Measles CPE)
Cc1oc2c(c1C(=O)c1ccccc1)C(=O)C(=O)c1ccccc1-2	none (no result: ROMK mod) | ROMK hit retest inconclusive
CC(C)c1ccc2c(c1)CCC1C(C)(CN)CCCC21C (stereo unspecified)	none (no result: Arbovirus anti, Measles CPE, ROMK mod) | ROMK hit retest 0.04
COc1cc2cc(C(c3nnnn3C(C)(C)C)N3CCc4ccccc4C3)c(=O)[nH]c2cc1OC (stereo unspecified)	ROMK mod -3.6 | ROMK hit retest inconclusive
COc1ccc([C@H]2C=C3CN(C(=O)OC(C)(C)C)S(=O)(=O)[C@H]3C[C@H]2OC(=O)c2cccs2)cc1	none (no result: Arbovirus anti, Measles CPE, ROMK mod)
Cn1nnc(NC(=O)c2cccc([N+](=O)[O-])c2)n1	none (no result: Arbovirus anti, Measles CPE)
Cc1ccc(-c2nc3c(c(=O)[nH]c(=O)n3CC(C)C)n2CC(C)C)cc1[N+](=O)[O-]	ROMK mod -3.6 (no result: Measles CPE) | ROMK hit retest 0.056
O=C1CC(N2CCN(c3ccccc3)CC2)C(=O)N1Cc1ccc(Cl)cc1 (stereo unspecified)	none (no result: Measles CPE)
Cc1ccc(OCCCC(=O)NC(C)c2ccccc2)cc1 (stereo unspecified)	ROMK mod 3.2 (no result: KCC2 mod) | ROMK hit retest inactive
N#CC(C#N)=C1C=CC=CN1/C(=C\c1ccccc1)C(=O)c1cccs1	HSV replic up inconclusive (no result: ROMK mod) | ROMK hit retest 0.057
CCCCCN1N=C(C)CC1=O	ROMK mod 2.7 (no result: Measles CPE) | ROMK hit retest inactive
O=C(NCc1ccccc1Cl)C1CCN(c2cnccn2)CC1	none (no result: Measles CPE)
CCN(CC)CCSc1nnc2c3ccccc3n(Cc3ccccc3)c2n1	none (no result: Arbovirus anti, Measles CPE, ROMK mod)
Cc1nnc(NC(=O)CSc2ncnc3c2cnn3-c2ccccc2C)s1	none (no result: ROMK mod)
CC(C)NC(=O)Cn1cc(C(=O)C2CC2)c2ccccc21	none (no result: Measles CPE)
CCOC(=O)/C(=C\c1cccnc1)C(=O)c1cc(C(C)=O)c(Nc2ccccc2)s1	ROMK mod -3 | ROMK hit retest 0.05
COc1cccc(-c2cn3nc(C)c(C)nc3n2)c1	none (no result: KCC2 mod, ROMK mod)
Cc1cc(C)nc(SCC(=O)c2cc3ccccc3oc2=O)n1	ROMK mod -4.1 | ROMK hit retest 0.06
CC(=O)N(C(C)=O)N1C(=O)/C(=C/c2ccc(Cl)cc2)SC1=S	ROMK mod -3.2 (no result: Measles CPE) | ROMK hit retest 0.053
CCOC(=O)Cc1csc(NC(=O)CSc2ncnc3c2cnn3-c2ccccc2Cl)n1	none (no result: ROMK mod) | ROMK hit retest 0.054
N#C/C(=C\c1ccncc1)c1nc2c(s1)CCCC2	ROMK mod -2 (no result: Measles CPE) | ROMK hit retest 0.063
COc1cc(CN2CCN(Cc3ccc([N+](=O)[O-])cc3)CC2)c([N+](=O)[O-])cc1OC	ROMK mod -4.3 (no result: Measles CPE) | ROMK hit retest 0.044
O=C(O)c1cccc(-c2ccc(/C=c3/sc4nc5ccccc5n4c3=O)o2)c1	none (no result: Arbovirus anti, Measles CPE, ROMK mod) | ROMK hit retest 0.04
Cc1ccc2nc(=O)c(NNc3ccccc3)cnc2c1	ROMK mod 6.6 | ROMK hit retest 0.11
Cc1cc(NN)nc2ccc(Cl)cc12	none (no result: Measles CPE)
CCOC(=O)CN(C(=O)CNC(=O)c1cccs1)C(C(=O)NC1CCCCC1)c1cccs1 (stereo unspecified)	none (no result: ROMK mod) | ROMK hit retest inactive
COC(=O)C(=Cc1ccccc1[N+](=O)[O-])C(=O)OC	ROMK mod -2.6 (no result: Arbovirus anti, Measles CPE) | ROMK hit retest 0.051
O=C(CNC(=O)c1cccs1)N/N=C/c1ccco1	ROMK mod 3.4 (no result: Measles CPE) | ROMK hit retest 0.067
CCOc1ccccc1N(C(=O)c1snc(C(N)=O)c1N)C(C(=O)NCCC(C)C)c1ccco1 (stereo unspecified)	ROMK mod -4.5 | ROMK hit retest inactive
c1ccc2c(N3CCCCCC3)nc(-c3ccncc3)nc2c1	ROMK mod -2.8 | ROMK hit retest inconclusive
CCC(=O)NNc1nc2c(C)cc(C)cc2s1	none (no result: KCC2 mod, Measles CPE)
N=c1n(Cc2ccccc2)c2ccccc2n1CC(O)COc1ccccc1 (stereo unspecified)	none (no result: ROMK mod)
O=C1CCCCC1Sc1nnc(-c2ccc3c(c2)OCO3)o1 (stereo unspecified)	none (no result: Measles CPE)
O=C(COC(=O)c1cccs1)Nc1nc(-c2ccccc2)cs1	none (no result: ROMK mod)
Cc1ccc(C)c(Nc2ccc(C(=O)NCCc3ccccc3)cn2)c1	ROMK mod 2.7 | ROMK hit retest inactive
CCOC(=O)/C(=C\c1cccc(O)c1)c1nc2sc(C)c(C)c2c(=O)[nH]1	ROMK mod -4.1 | ROMK hit retest 0.058
CC1CC2(C)Oc3ccccc3CC2C(C)C1CNCCCN(C)C (stereo unspecified)	none (no result: Measles CPE)
O=C(c1ccc(F)cc1)N1CCC(c2ccccc2)C1 (stereo unspecified)	none (no result: Arbovirus anti, Measles CPE, ROMK mod)
NC1=NC[C@H](CC2CCCCC2)N1CCc1cc(C(F)(F)F)cc(C(F)(F)F)c1	none (no result: Arbovirus anti, Measles CPE, ROMK mod) | ROMK hit retest 0.05
CCCCOc1ccc(S(=O)(=O)Nc2cc(OC)ccc2OC)cc1	none (no result: KCC2 mod)
CC(=O)Nc1cccc(-c2csc(Nc3ncccn3)n2)c1	none (no result: Measles CPE)
ClC1(Cl)CC1CSc1nc2ccccc2[nH]1 (stereo unspecified)	ROMK mod -4.3 (no result: Measles CPE) | ROMK hit retest inactive
Cc1cccc(NC(=O)CN(C)S(=O)(=O)c2cnc[nH]2)c1	none (no result: ROMK mod)
CC1CCN(C(=O)CSCC(=O)Nc2nc(-c3cccs3)cs2)CC1	none (no result: ROMK mod) | ROMK hit retest 0.065
